According to the supplement of paper PMC4466140:

Tests used:
Assay in all cases: SPOT peptide array binding signal intensity (averaged, normalized) (arbitrary units (background-subtracted, floor 0; scale differs between SH3 domains)); higher = stronger binding of the SH3 domain to the peptide
CaNbp2 = molecular target: CaNbp2
Method in brief: (§1)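 Four yeast species supplied the SH3 domains, which were expressed as GST fusions in E. coli BL21(DE3) and purified on glutathione Sepharose. Incubation with cellulose membranes carrying synthetic 15-mer peptides, cysteines exchanged for serines, ran overnight at 4°C at 10 μg/ml in TBS-based blocking buffer. Binding signal is reported as normalized, background-subtracted spot intensity averaged over replicates, in arbitrary units not shared between domains.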

CaRvs167 = molecular target: CaRvs167
Method in brief: as §1

CaRvs167-3 = molecular target: CaRvs167-3
Method in brief: as §1

CaSho1 = molecular target: CaSho1
Method in brief: as §1

CaSla1-D1-D2 = molecular target: CaSla1-D1-D2
Method in brief: as §1

CaSla1-D3 = molecular target: CaSla1-D3
Method in brief: as §1

ScAbp1 = molecular target: ScAbp1
Method in brief: as §1

ScBbc1 = molecular target: ScBbc1
Method in brief: as §1

ScBem1-D1 = molecular target: ScBem1-D1
Method in brief: as §1

ScBzz1-D1 = molecular target: ScBzz1-D1
Method in brief: as §1

ScBzz1-D2 = molecular target: ScBzz1-D2
Method in brief: as §1

ScCyk3 = molecular target: ScCyk3
Method in brief: as §1

ScFus1 = molecular target: ScFus1
Method in brief: as §1

ScHof1 = molecular target: ScHof1
Method in brief: as §1

ScHse1 = molecular target: ScHse1
Method in brief: as §1

ScLsb1 = molecular target: ScLsb1
Method in brief: as §1

ScLsb2 = molecular target: ScLsb2
Method in brief: as §1

ScLsb3 = molecular target: ScLsb3
Method in brief: as §1

ScLsb4 = molecular target: ScLsb4
Method in brief: as §1

ScMyo3 = molecular target: ScMyo3
Method in brief: as §1

ScMyo5 = molecular target: ScMyo5
Method in brief: as §1

ScNbp2 = molecular target: ScNbp2
Method in brief: as §1

ScPex13 = molecular target: ScPex13
Method in brief: as §1

ScRvs167 = molecular target: ScRvs167
Method in brief: as §1

ScSho1 = molecular target: ScSho1
Method in brief: as §1

ScSla1-D1-D2 = molecular target: ScSla1-D1-D2
Method in brief: as §1

ScSla1-D3 = molecular target: ScSla1-D3
Method in brief: as §1

SpAbp1-D1 = molecular target: SpAbp1-D1
Method in brief: as §1

SpBbc1 = molecular target: SpBbc1
Method in brief: as §1

SpBzz1-D1 = molecular target: SpBzz1-D1
Method in brief: as §1

SpBzz1-D2 = molecular target: SpBzz1-D2
Method in brief: as §1

SpCyk3 = molecular target: SpCyk3
Method in brief: as §1

SpHof1 = molecular target: SpHof1
Method in brief: as §1

SpHof1-2 = molecular target: SpHof1-2
Method in brief: as §1

SpHof1-3 = molecular target: SpHof1-3
Method in brief: as §1

SpHse1 = molecular target: SpHse1
Method in brief: as §1

SpLsb1 = molecular target: SpLsb1
Method in brief: as §1

SpLsb4 = molecular target: SpLsb4
Method in brief: as §1

SpMyo1 = molecular target: SpMyo1
Method in brief: as §1

SpNbp2 = molecular target: SpNbp2
Method in brief: as §1

SpPex13 = molecular target: SpPex13
Method in brief: as §1

SpRvs167 = molecular target: SpRvs167
Method in brief: as §1

SpSla1-D1-D2 = molecular target: SpSla1-D1-D2
Method in brief: as §1

SpSla1-D3 = molecular target: SpSla1-D3
Method in brief: as §1

AgAbp1 = molecular target: AgAbp1
Method in brief: as §1

AgBbc1 = molecular target: AgBbc1
Method in brief: as §1

AgBem1-D1 = molecular target: AgBem1-D1
Method in brief: as §1

AgBzz1-D1 = molecular target: AgBzz1-D1
Method in brief: as §1

AgBzz1-D2 = molecular target: AgBzz1-D2
Method in brief: as §1

AgCyk3 = molecular target: AgCyk3
Method in brief: as §1

AgFus1 = molecular target: AgFus1
Method in brief: as §1

AgHof1 = molecular target: AgHof1
Method in brief: as §1

AgHse1 = molecular target: AgHse1
Method in brief: as §1

AgLsb1 = molecular target: AgLsb1
Method in brief: as §1

AgLsb4 = molecular target: AgLsb4
Method in brief: as §1

AgMyo5 = molecular target: AgMyo5
Method in brief: as §1

AgNbp2 = molecular target: AgNbp2
Method in brief: as §1

AgRvs167 = molecular target: AgRvs167
Method in brief: as §1

AgSho1 = molecular target: AgSho1
Method in brief: as §1

AgSla1-D1-D2 = molecular target: AgSla1-D1-D2
Method in brief: as §1

AgSla1-D3 = molecular target: AgSla1-D3
Method in brief: as §1

CaAbp1-D1 = molecular target: CaAbp1-D1
Method in brief: as §1

CaAbp1-D2 = molecular target: CaAbp1-D2
Method in brief: as §1

CaBbc1 = molecular target: CaBbc1
Method in brief: as §1

CaBem1-D1 = molecular target: CaBem1-D1
Method in brief: as §1

CaBzz1-D1 = molecular target: CaBzz1-D1
Method in brief: as §1

CaBzz1-D2 = molecular target: CaBzz1-D2
Method in brief: as §1

CaCyk3 = molecular target: CaCyk3
Method in brief: as §1

CaFus1 = molecular target: CaFus1
Method in brief: as §1

CaHof1 = molecular target: CaHof1
Method in brief: as §1

CaHse1 = molecular target: CaHse1
Method in brief: as §1

CaLsb1 = molecular target: CaLsb1
Method in brief: as §1

CaLsb4 = molecular target: CaLsb4
Method in brief: as §1

CaMyo5 = molecular target: CaMyo5
Method in brief: as §1

DGNEEKPLLPTRPNK
SPOT peptide array binding signal intensity (CaNbp2): 4.5
SPOT peptide array binding signal intensity (CaRvs167): 382
SPOT peptide array binding signal intensity (CaRvs167-3): 22
SPOT peptide array binding signal intensity (CaSho1): 1.5
SPOT peptide array binding signal intensity (CaSla1-D1-D2): ≤ 0
SPOT peptide array binding signal intensity (CaSla1-D3): ≤ 0
SPOT peptide array binding signal intensity (ScAbp1): ≤ 0
SPOT peptide array binding signal intensity (ScBbc1): 306
SPOT peptide array binding signal intensity (ScBem1-D1): 6.5
SPOT peptide array binding signal intensity (ScBzz1-D1): 34.2
SPOT peptide array binding signal intensity (ScBzz1-D2): ≤ 0
SPOT peptide array binding signal intensity (ScCyk3): ≤ 0
SPOT peptide array binding signal intensity (ScFus1): ≤ 0
SPOT peptide array binding signal intensity (ScHof1): 41.6
SPOT peptide array binding signal intensity (ScHse1): 15
SPOT peptide array binding signal intensity (ScLsb1): 209
SPOT peptide array binding signal intensity (ScLsb2): 10
SPOT peptide array binding signal intensity (ScLsb3): 7260
SPOT peptide array binding signal intensity (ScLsb4): 4200
SPOT peptide array binding signal intensity (ScMyo3): 0.5
SPOT peptide array binding signal intensity (ScMyo5): 8.12
SPOT peptide array binding signal intensity (ScNbp2): ≤ 0
SPOT peptide array binding signal intensity (ScPex13): 855
SPOT peptide array binding signal intensity (ScRvs167): 871
SPOT peptide array binding signal intensity (ScSho1): ≤ 0
SPOT peptide array binding signal intensity (ScSla1-D1-D2): ≤ 0
SPOT peptide array binding signal intensity (ScSla1-D3): ≤ 0
SPOT peptide array binding signal intensity (SpAbp1-D1): ≤ 0
SPOT peptide array binding signal intensity (SpBbc1): 0.5
SPOT peptide array binding signal intensity (SpBzz1-D1): ≤ 0
SPOT peptide array binding signal intensity (SpBzz1-D2): ≤ 0
SPOT peptide array binding signal intensity (SpCyk3): ≤ 0
SPOT peptide array binding signal intensity (SpHof1): 0.25
SPOT peptide array binding signal intensity (SpHof1-2): 0.875
SPOT peptide array binding signal intensity (SpHof1-3): 1.88
SPOT peptide array binding signal intensity (SpHse1): ≤ 0
SPOT peptide array binding signal intensity (SpLsb1): 1100
SPOT peptide array binding signal intensity (SpLsb4): 3290
SPOT peptide array binding signal intensity (SpMyo1): ≤ 0
SPOT peptide array binding signal intensity (SpNbp2): ≤ 0
SPOT peptide array binding signal intensity (SpPex13): ≤ 0
SPOT peptide array binding signal intensity (SpRvs167): 467
SPOT peptide array binding signal intensity (SpSla1-D1-D2): ≤ 0
SPOT peptide array binding signal intensity (SpSla1-D3): ≤ 0

VPVAPPPPPASLGQS
SPOT peptide array binding signal intensity (AgAbp1): ≤ 0
SPOT peptide array binding signal intensity (AgBbc1): ≤ 0
SPOT peptide array binding signal intensity (AgBem1-D1): 15
SPOT peptide array binding signal intensity (AgBzz1-D1): 0.5
SPOT peptide array binding signal intensity (AgBzz1-D2): ≤ 0
SPOT peptide array binding signal intensity (AgCyk3): ≤ 0
SPOT peptide array binding signal intensity (AgFus1): ≤ 0
SPOT peptide array binding signal intensity (AgHof1): ≤ 0
SPOT peptide array binding signal intensity (AgHse1): 17
SPOT peptide array binding signal intensity (AgLsb1): 0.25
SPOT peptide array binding signal intensity (AgLsb4): ≤ 0
SPOT peptide array binding signal intensity (AgMyo5): 4.25
SPOT peptide array binding signal intensity (AgNbp2): ≤ 0
SPOT peptide array binding signal intensity (AgRvs167): 3
SPOT peptide array binding signal intensity (AgSho1): ≤ 0
SPOT peptide array binding signal intensity (AgSla1-D1-D2): 6
SPOT peptide array binding signal intensity (AgSla1-D3): 1
SPOT peptide array binding signal intensity (CaAbp1-D1): 2
SPOT peptide array binding signal intensity (CaAbp1-D2): 4
SPOT peptide array binding signal intensity (CaBbc1): 0.5
SPOT peptide array binding signal intensity (CaBem1-D1): ≤ 0
SPOT peptide array binding signal intensity (CaBzz1-D1): 89
SPOT peptide array binding signal intensity (CaBzz1-D2): 9.5
SPOT peptide array binding signal intensity (CaCyk3): ≤ 0
SPOT peptide array binding signal intensity (CaFus1): 16
SPOT peptide array binding signal intensity (CaHof1): ≤ 0
SPOT peptide array binding signal intensity (CaHse1): ≤ 0
SPOT peptide array binding signal intensity (CaLsb1): 0.75
SPOT peptide array binding signal intensity (CaLsb4): ≤ 0
SPOT peptide array binding signal intensity (CaMyo5): 13.5
SPOT peptide array binding signal intensity (CaNbp2): 17.5
SPOT peptide array binding signal intensity (CaRvs167): ≤ 0
SPOT peptide array binding signal intensity (CaRvs167-3): 1.5
SPOT peptide array binding signal intensity (CaSho1): 28
SPOT peptide array binding signal intensity (CaSla1-D1-D2): ≤ 0
SPOT peptide array binding signal intensity (CaSla1-D3): ≤ 0
SPOT peptide array binding signal intensity (ScAbp1): 0.5
SPOT peptide array binding signal intensity (ScBbc1): 2.5
SPOT peptide array binding signal intensity (ScBem1-D1): 0.5
SPOT peptide array binding signal intensity (ScBzz1-D1): 3
SPOT peptide array binding signal intensity (ScBzz1-D2): 8.5
SPOT peptide array binding signal intensity (ScCyk3): ≤ 0
SPOT peptide array binding signal intensity (ScFus1): ≤ 0
SPOT peptide array binding signal intensity (ScHof1): ≤ 0
SPOT peptide array binding signal intensity (ScHse1): 4
SPOT peptide array binding signal intensity (ScLsb1): ≤ 0
SPOT peptide array binding signal intensity (ScLsb2): ≤ 0
SPOT peptide array binding signal intensity (ScLsb3): ≤ 0
SPOT peptide array binding signal intensity (ScLsb4): 4
SPOT peptide array binding signal intensity (ScMyo3): 372
SPOT peptide array binding signal intensity (ScMyo5): 91
SPOT peptide array binding signal intensity (ScNbp2): ≤ 0
SPOT peptide array binding signal intensity (ScPex13): ≤ 0
SPOT peptide array binding signal intensity (ScRvs167): ≤ 0
SPOT peptide array binding signal intensity (ScSho1): 3
SPOT peptide array binding signal intensity (ScSla1-D1-D2): ≤ 0
SPOT peptide array binding signal intensity (ScSla1-D3): 1.5
SPOT peptide array binding signal intensity (SpAbp1-D1): ≤ 0
SPOT peptide array binding signal intensity (SpBbc1): ≤ 0
SPOT peptide array binding signal intensity (SpBzz1-D1): 237
SPOT peptide array binding signal intensity (SpBzz1-D2): 1.25
SPOT peptide array binding signal intensity (SpCyk3): ≤ 0
SPOT peptide array binding signal intensity (SpHof1): ≤ 0
SPOT peptide array binding signal intensity (SpHof1-2): ≤ 0
SPOT peptide array binding signal intensity (SpHof1-3): 0.5
SPOT peptide array binding signal intensity (SpHse1): 1
SPOT peptide array binding signal intensity (SpLsb1): ≤ 0
SPOT peptide array binding signal intensity (SpLsb4): ≤ 0
SPOT peptide array binding signal intensity (SpMyo1): 49.8
SPOT peptide array binding signal intensity (SpNbp2): 1.5
SPOT peptide array binding signal intensity (SpPex13): ≤ 0
SPOT peptide array binding signal intensity (SpRvs167): 3.33
SPOT peptide array binding signal intensity (SpSla1-D1-D2): ≤ 0
SPOT peptide array binding signal intensity (SpSla1-D3): ≤ 0
